PubChem BioAssay AID445 (National Center for Advancing Translational Sciences (NCATS), 2006)
The campaign covered roughly 110,000 compounds. About 40 (0.04%) were called active. Not shown: some 22% with an inconclusive outcome. The sample holds actives, similar compounds and a random draw of the others, so the mix is not that of the screen. Calls follow the shape of the dose curve; as a rule, active = well fitted curve in the direction sought with a large enough effect in the signal ratio (not every such curve was filed as active); inconclusive = small, poorly fitted or top-dose-only effect, or a change in a side signal; inactive = flat fitted curve, though single readings scatter; the % refers to the signal ratio.

assay: IkB Signaling; details: ABC-DLBCL IkBa-CBG/CBR dual luciferase ratio, 4 h; series mostly up to 57.1 µM; IkBa stabilization activation: at the top concentration;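 as to IkBa stabilization activation: 0% = basal untreated cells and 100% = reference inhibitor full response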
From the text: NIH Molecular Libraries Screening Centers Network [MLSCN]
NIH Chemical Genomics Center [NCGC]
Nuclear factor kappa-B (NF-kappa-B) plays an important role in normal B cell development and survival. Diffuse large B cell lymphoma (DLBCL) is the most commonly observed type of non-Hodgkin's lymphoma. Gene expression analysis has identified an activated B cell-like subtype of DLBCL (ABC-DLBCL) which expresses known NF-kappa-B target genes. […] However, targets upstream of IKK have been largely unexplored and so nodes upstream of IKK in the NF-kappa-B pathway remain untested due to the lack of chemical probes.
A cell-sensor assay for I-kappa-B-alpha stabilization was developed with NIH investigator Dr. R. Eric Davis in Dr. Louis M. Staudt's laboratory. The assay uses green (CBG68) and red (CBR) emitting beetle luciferases [Chroma-Glo(TM) developed by Promega Corp.] where the green luciferase is fused to I-kappa-B-alpha and the red luciferase is present in its native state. Both luciferase genes are stably present in the OCI-Ly3 human ABC DLBCL cell line, but their expression is under the control of tetracycline-inducible promoters. Following the addition of doxycycline to induce expression of the luciferases, the green luminescence in control cultures rises only slowly because the CBG fusion partner I-kappa-B-alpha is targeted by IKK activity for rapid degradation. In contrast, green luminescence rises rapidly in the presence of proteasome inhibitors or IKK inhibitors. The rise in red luminescence of CBR is not affected by proteasome or IKK inhibitors, and serves as normalization for cell number and nonspecific effects. Compounds were screened as a concentration-titration series that ranged from 57 uM to 0.7 nM.
NCGC Assay Protocol Summary:
Cells were seeded in 1536-well plates at 5000 cells/3ul in IMDM medium containing 0.5% FBS, w/o phenol red, L-glutamine, 25 mM HEPES, 3 mg/ml sodium bicarbonate. After centrifugation for 1 min. at 1000 rpm, 23 nl of compounds or DMSO were delivered to each well using a pin tool. Then 1ul 80ng/ml doxycycline was dispensed into white solid 1536-well plates and the plates were incubated at 37C/5% C02 in a cell incubator for 4 hrs. Then 4 ul Chroma-Glo luminescent substrate mix (Promega) was added to each well. The plate was incubated at R.T. for 10-15 min. The plates were measured on a ViewLux plate reader for green luminescence (540/20 nm filter) and red luminescence (618/8 nm filter). The green and red luminescent signals were corrected for red and green luminescence filter overlap using previously determined filter calibration constants (determined using the procedure outlined in the Promega Technical Manual). The %Activity was determined from the ratio of corrected green/red luminescent values. Green luminescent and ratio %Activity was determined by normalizing to the difference in signal between basal cells (0% Activity) and cells incubated with 10 uM of the proteasome inhibitor MG-132 (100% Activity). Red luminescent %Activity was normalized to the difference between red luminesence in basal cells (0%Activity) and zero luminescence (-100% Activity).
Concentration-response curves were fitted to the signals arising from the green luminescence (I-kappa-B-alpha-luciferase fusion; IkB-luc) and the red luminescence (unfused luciferase; luc) as well as the calculated ratio. The concentration-effect curves were then classified based on curve quality (r2), response magnitude and degree of measured activity. Compounds were then categorized based on their concentration-response curves for all three datasets (Ikb-luc, luc and ratio).
Keywords: IKK, I-kappa-B, IkB, IkBa, cytotoxicity, luminescence, MLSMR, MLSCN, NIH Roadmap, qHTS, NCGC
Potency is read from the fitted curve at half-maximal effect.

| SMILES | IkBa stabilization activation | Potency |
| --- | --- | --- |
| CSc1cccc(NC(=O)CN2C(=O)CCc3cc(S(=O)(=O)N4CCCCC4)ccc32)c1 | 3.58% (inactive) | – |
| COCCCNC(=O)c1c(NC(=O)c2cc(=O)c3cc(C)c(C)cc3o2)sc2c1CCCC2 | -1.3% (inactive) | – |
| CCOc1ccccc1NC(=O)Cn1c(=O)n(Cc2ccco2)c(=O)c2sc3ccccc3c21 | 4.55% (inactive) | – |
| COc1ccc(-c2nc3nc(C)cc(C)n3c2Nc2c(C)cccc2C)cc1 | 4.16% (inactive) | – |
| COc1cccc(CNC(=O)C2CCC(CNS(=O)(=O)c3cccs3)CC2)c1 (configuration not stated) | -3.86% (inactive) | – |
| CCOc1cc(CNC(=O)c2sc3ncnc(N(C)C4CCCCC4)c3c2C)ccc1OC | -1.17% (inactive) | – |
| O=C(NC1CC(=O)N(c2ccc(F)cc2)C1)c1cccs1 (configuration not stated) | 0.355% (inactive) | – |
| COc1ccc(-c2onc(C)c2C)cc1S(=O)(=O)NCc1cccs1 | -1.8% (inactive) | – |
| CCCCN(CC)CCCNC(=O)c1nn(C)c2c1CSc1ccccc1-2 | 2.35% (inactive) | – |
| CCOc1ccc(OCC)c(Nc2nc3ccccc3n3nnnc23)c1 | 1.77% (inactive) | – |
| Cc1ccc(CNC(=O)CCC(=O)N2Cc3ccccc3Oc3ncccc32)cc1 | 2.77% (inactive) | – |
| CCOc1ccc(NC(=O)Cn2c(C)ccc(C#N)c2=O)cc1 | -1.37% (inactive) | – |
| COc1ccccc1NC(=O)CN1C(=O)c2ccccc2Sc2ccc(C(=O)N3CCCC3)cc21 | 12.1% (inactive) | – |
| O=C(Nc1ccc(-c2nc3cc(NC(=O)c4ccccc4Cl)ccc3o2)cc1)c1ccccc1Cl | 4.54% (inactive) | – |
| CCN(CC)CCNC(=O)CN1N=C(c2ccc(OC)cc2)CCC1=O | -1.9% (inactive) | – |
| Cc1cccc(CSc2ccc(-c3cccs3)nn2)c1 | -2.49% (inactive) | – |
| CCCSc1nc2sc3c(c2c(=O)n1-c1cccc(Br)c1)CC(C)(C)OC3 | 1.69% (inactive) | – |
| CCS(=O)(=O)N1CCC(n2c(C)nc3cccnc32)CC1 | 0.706% (inactive) | – |
| CCn1cc(C(=O)N(C)Cc2ccccc2)c(=O)c2cc(S(=O)(=O)N3CCCCCC3)ccc21 | 1.18% (inactive) | – |

| SMILES | IkBa stabilization activation | Potency |
| --- | --- | --- |
| Cc1cc(C)cc(OCC(=O)Nc2c(C(=O)c3ccccc3)oc3ccccc23)c1 | -1.32% (inactive) | – |
| Cc1cc(OCC(=O)NCC2(N(C)C)CCCCC2)cc(C)c1Cl | 1.43% (inactive) | – |
| COc1cccc(NC(=O)CN2C(=O)c3ccccc3Sc3ncccc32)c1 | 4.99% (inactive) | – |
| COC(=O)c1c(NC(=O)c2cc(=O)c3c(C)cc(C)cc3o2)sc2c1CCCC2 | -1.94% (inactive) | – |
| COc1ccc(CNc2nc(-c3ccccc3)nn2C(=O)c2ccccc2OC)cc1 | 0.945% (inactive) | – |
| CCOC(=O)C1CCN(S(=O)(=O)c2ccc3c(c2)N(C)C(=O)CC(=O)N3C)CC1 | 0.0845% (inactive) | – |
| CCOc1ccc(N(CC)S(=O)(=O)N2CCCC(C(=O)NCc3ccc(Cl)cc3)C2)cc1 (configuration not stated) | 0.399% (inactive) | – |
| CCc1ccccc1OCCSc1nc(-c2cccs2)nc2cc(=O)[nH]n12 | 0.201% (inactive) | – |
| Cc1ccc2sc(N(Cc3cccnc3)C(=O)C3COc4ccccc4O3)nc2c1C (configuration not stated) | -0.437% (inactive) | – |
| Cc1cccc(Cc2c(C)nc3nc(SCc4ccccc4Cl)nn3c2C)c1 | 2.23% (inactive) | – |
| OCc1cnc(SCc2ccc(F)cc2)n1Cc1ccc(F)cc1 | 1.24% (inactive) | – |
| Cc1ccc(N2CC(C(=O)Nc3ccc(N(C)C)cc3)CC2=O)cc1Cl (configuration not stated) | 1.8% (inactive) | – |
| CC(=O)c1ccc(Oc2cc(C)nc(-n3nc(C)cc3C)n2)cc1 | – | 6.31 µM (active) |
| CCCOc1ccc(CNC(=O)C2CCN(c3nn4c(=O)cc(C)nc4s3)CC2)cc1 | -0.122% (inactive) | – |
| Cc1ccccc1CNC(=O)CCCn1nc(C)c2sc3ccccc3c2c1=O | -0.00104% (inactive) | – |
| COc1ccc(-n2c(SC)nc3sc4c(c3c2=O)CCN(C(C)=O)C4)cc1 | 1.77% (inactive) | – |
| Cc1ccc(NC2=C(c3ccc(C(F)(F)F)cc3)C(=O)c3ccccc32)cc1F | 6.11% (inactive) | – |
| COc1ccc(NS(=O)(=O)c2cc3c(cc2C)N(C(C)=O)CCO3)cc1 | 12.8% (inactive) | – |
| Cc1cc(OC(C)C(=O)Nc2sc3c(c2C(N)=O)CCCC3)ccc1Cl (configuration not stated) | -3.34% (inactive) | – |

| SMILES | IkBa stabilization activation | Potency |
| --- | --- | --- |
| O=C1OC(C(=O)Nc2cccc(Br)c2)Cc2ccccc21 (configuration not stated) | -0.928% (inactive) | – |
| COc1ccc(C)cc1NC(=O)C(=O)NCCc1sc(-c2cccc(C)c2)nc1C | -0.998% (inactive) | – |
| CCOc1ccccc1C(=O)NC1(C(F)(F)F)C(=O)Nc2c1c(=O)[nH]c(=O)n2-c1ccc(F)cc1 (configuration not stated) | -1.66% (inactive) | – |
| CCOC(=O)c1sc(NC(=O)/C=C/c2ccc(C(C)C)cc2)c(C(=O)OCC)c1C | -4.34% (inactive) | – |
| Cc1ccc(-c2nc(Cn3c(=O)cc(-c4ccccc4)c4c(C)nn(C)c43)c(C)o2)cc1 | -0.408% (inactive) | – |
| COc1ccc(CNC(=O)C(C)n2nc(C)c3c(C)n(-c4ccccc4)nc3c2=O)c(OC)c1 (configuration not stated) | 2.88% (inactive) | – |
| COC(=O)c1cc2occc2n1Cc1nc(-c2ccccc2C)oc1C | -1.31% (inactive) | – |
| COc1ccc(C2C(=O)N(C3CCCCC3)CC(=O)N2Cc2ccccc2Cl)cc1OC (configuration not stated) | -0.663% (inactive) | – |
| Cc1cc(C)cc(NS(=O)(=O)c2ccc(-c3cc(C)no3)s2)c1 | 2.64% (inactive) | – |
| Cc1ccccc1CN1CCC(CNC(=O)c2c(C)oc3ncnc(N4CCCCC4)c23)CC1 | 0.0466% (inactive) | – |
| CCOc1ccc(N(CC)C(=O)c2noc3c2COc2ccc(C)cc2-3)cc1 | -0.625% (inactive) | – |
| CCOC(=O)c1scc(-c2ccc(C)cc2)c1S(=O)(=O)Nc1cc(C)ccc1C | 0.745% (inactive) | – |
| CCc1nc2onc(C)c2c(=O)n1CC(=O)O | 2.07% (inactive) | – |
| CC1=C(c2ccc(C)c(C)c2)S(=O)(=O)NC1=NCc1ccccc1Cl | 1.34% (inactive) | – |
| CC(C)(C)OC(=O)N1CCC(c2c(C(=O)N3CCc4ccccc4C3)cnn2-c2ccc(F)cc2)CC1 | 0.532% (inactive) | – |
| Cc1ccc(Cn2c(CCCNC(=O)C3CCCCC3)nc3ccccc32)cc1 | 0.788% (inactive) | – |
| Cc1ccc(CNC(=O)CSC2=Nc3ccccc3C3=NC(C)C(=O)N23)cc1 (configuration not stated) | 0.839% (inactive) | – |
| COc1ccc(CNc2nc(-c3ccc(Cl)cc3)cc(C(F)(F)F)n2)cc1 | -1.22% (inactive) | – |
| Cc1cc(C)cc(NS(=O)(=O)c2ccc3[nH]cc(C(=O)N4CCCCC4)c(=O)c3c2)c1 | 2.33% (inactive) | – |
